We go through 14 compounds from ChEMBL document CHEMBL4513146, “CO-ADD screening of Karazin Kharkiv National University (Ukraine) compounds”.

Potency and affinity values are given separately.

The assay deals with Klebsiella pneumoniae. The following applies: Concentration 32 ug.mL-1;; ASSAY_TEST Inhibition of Bacterial Growth; detection method Absorption (OD600); MEDIA CAMHB; plate type 384well; NBS; CORNING #3640; time 18 hr.
Consider `Cc1ccc(NC(=O)Cn2nc3ccc(SCc4ccc(Cl)cc4)nn3c2=O)c(C)c1`, for which the Inhibition was found to be 5.23%.
On to `Cc1ccccc1Oc1nc2ccccc2n2c(=O)n(CC(=O)Nc3ccccc3C(F)(F)F)nc12`, for which the Inhibition stood at 7.22%.
The figure for `O=C(Cn1nc2c(Oc3ccccc3)nccn2c1=O)Nc1ccc(Br)cc1F` is -1.93%; for `C=Cc1ccc(CN(c2ccc(C(C)C)cc2)S(=O)(=O)c2cccn3cnnc23)cc1` it is 14.46%.
The figure for `CCc1nnc2c(=O)n(CC(=O)Nc3cccc(C#N)c3)c3ccccc3n12` is 9.63%; for `Cc1nnc2c(=O)n(CC(=O)Nc3ccccc3F)c3ccccc3n12` it is 0.65%; for `CCCNC(=O)CSc1nnc2c(=O)n(-c3ccc(F)cc3)ccn12` it is 12.9%.
For the compound `Cc1ccc(-c2cc3c4nnc(CCC(=O)NCc5ccc(C(F)(F)F)cc5)n4ccn3n2)cc1C`, the Inhibition is listed as 10.93%.
`CCc1ccc(N(Cc2ccccc2C)S(=O)(=O)c2cccn3c(CC)nnc23)cc1`: the Inhibition is recorded as 6.17%.
Under `Cc1ccc(CNC(=O)Cn2nc3ccc(SC4CCCCC4)nn3c2=O)cc1` stands 11.36%; under `CCc1ccc(N(Cc2ccc(F)cc2)S(=O)(=O)c2cccn3c(CC)nnc23)cc1`, 6.32%; under `CCCc1nnc2c(=O)n(CC(=O)Nc3cccc(C(C)=O)c3)c3ccccc3n12`, -4.73%.
Turning to `Cc1nc(-c2ccccn2)cc2nn(CC(=O)Nc3ccccc3C(F)(F)F)c(=O)n12`, the Inhibition stood at 3.31%.
Turning to `COc1ccc(CCn2c(=O)c3sccc3n3c(=O)n(CC(=O)c4ccccc4)nc23)cc1OC`, the Inhibition was 16.06%.
